mHTT-CaM PPI inh – disrupts binding of mutant huntingtin to calmodulin. AlphaScreen His-mHTT/GST-CaM binding, luminescence. inhibition, % at 15 µM. hit rate 3.6% among 190,000
Pf apPOL block – Pf-apPOL DNA polymerase inhibition; inhibition, % at 10 µM; hit rate 0.25% among 210,000; AID 1794808; Recombinant Pf-apPOL, molecular beacon fluorescence, 1.5 h
Large screens that a line does not name were inactive. A selection: hits, their analogues and other compounds. The true share with any hit is near 3.6%. No stated cut-off is given here; in the data, active means inhibition above about 50%; inactive means the rest.

CCc1ccccc1N(CC(=O)Nc1ccc(F)cc1F)S(=O)(=O)c1ccccc1	mHTT-CaM PPI inh 81
COc1ccc(C2=C/C(=C3/c4ccccc4-c4ncccc43)C(=O)O2)c(OC)c1	none
Cc1cc(C)cc(S(=O)(=O)N2CCCC(C)(C(=O)NCc3ccccc3)C2)c1 (stereo not drawn)	none
CC(C)CCNC(=O)c1ccc(N2CCNC(c3ccccc3)C2)nc1 (stereo not drawn)	none
COc1ccc(N=C2C(=O)Nc3cc(Br)c(C)cc32)cc1	mHTT-CaM PPI inh 66
O=C(c1ccc(OC(F)(F)F)cc1)N1CCN(CCn2cccn2)CC1	none
O=C(CC1CCCC1)N1CCC(Nc2ncnc3c2CCC3)C1 (stereo not drawn)	none
CCC(NC(=O)Cc1ccccc1)C(=O)O (stereo not drawn)	none
CC(=O)NC(c1ccc([N+](=O)[O-])cc1)c1ccc2cccnc2c1O (stereo not drawn)	mHTT-CaM PPI inh 100
O=S(=O)(NCc1ccccc1)c1ccc2[nH]c3c(c2c1)CCCCC3	mHTT-CaM PPI inh 57
COc1cccc(CNC(=O)c2cc3c(n2C)CCN(Cc2ccc(F)cc2)C3)c1OC	none
Cc1ccc(C)c(NC(=O)c2cc(S(=O)(=O)N3CC(C)CC(C)C3)ccc2F)c1 (stereo not drawn)	none
COc1ccc(N=c2scc(-c3ccc(Br)cc3)n2CCO)cc1	mHTT-CaM PPI inh 59.0
CC1=NN(c2ccccc2)C(=O)/C1=C/c1ccc(Cl)cc1	mHTT-CaM PPI inh 53
O=c1/c(=C/c2ccccc2)sc2nc(-c3cccs3)nn12	none
CS(=O)(=O)NCCNc1ccc([N+](=O)[O-])cc1Cl	none
CC1=C(C#N)C(=O)N(CCO)C(=O)/C1=C\c1ccc(-c2cc(Cl)ccc2Cl)o1	none
O=C(CC(=O)c1ccccn1)c1ccccn1	none (no result: mHTT-CaM PPI inh)
CCN(CC)CCNC(=O)CN1C(=O)/C(=C/c2cccc(Cl)c2)Sc2ccccc21	none
Oc1ccc(-c2csc(Nc3ccccn3)n2)c(O)c1	mHTT-CaM PPI inh 96
Cc1ccc(S(=O)(=O)N2CCC(C(=O)NCc3ccccn3)CC2)cc1	none
Cc1ccc(O)c(-c2cc(-c3ccccc3)n[nH]2)c1	mHTT-CaM PPI inh 74
CCOc1ccc(C(=O)N2CCN=C2N2CCC(C)CC2)cc1	none
Cc1nc2c(C(=O)NCCc3ccccc3)cnn2c(C)c1Cc1cccc(Cl)c1	mHTT-CaM PPI inh 78.0
COc1ccccc1/C=c1\sc2nc(=O)c(Cc3ccccc3)nn2c1=O	none
COc1cc(CNC2CCCCCC2)c([N+](=O)[O-])cc1OC	none
CCc1nc(SCC(=O)NCc2ccco2)c2c3c(sc2n1)CCC3	none
O=C(Nc1cccc([N+](=O)[O-])c1)c1ccc2nc(N3C(=O)CCC3=O)sc2c1	none
COc1cccc(-c2nc(C3CCN(C(=O)c4ccc(Cl)c(Cl)c4)CC3)no2)c1	mHTT-CaM PPI inh 97
O=C1/C(=C/c2ccc(Br)o2)CC/C1=C\c1ccc(Br)o1	mHTT-CaM PPI inh 96
COc1cc(C(C[N+](=O)[O-])c2c(C)[nH]c3ccccc23)cc(OC)c1OC (stereo not drawn)	none
COCCn1cc2c3c(cccc31)CN(C(=O)Cc1cccc(OC)c1)CC2	none
O=C(NCc1ccc(-n2ccnc2)cc1)c1ccc(F)c(F)c1	none
COc1ccc(Cl)cc1NS(=O)(=O)c1ccc(Cl)cc1	none
CCCCNC(=O)c1cnn2c(C)c(Cc3ccc(Cl)cc3)c(C)nc12	none
COc1ccc(Br)cc1C1SCCN1S(=O)(=O)c1ccc(F)cc1 (stereo not drawn)	none
COc1ccc(-c2nnc(NC(=O)CS(=O)(=O)c3ccc(F)cc3)o2)c(OC)c1	none
Cc1cccc(NC(=O)NCc2ccc3c(c2)cc(C)n3C)c1	mHTT-CaM PPI inh 50.3
CC1CCN(c2ncc3c(n2)CCC(C(=O)NCCc2cccnc2)C3)CC1 (stereo not drawn)	none
COc1ccc(N2CC(c3nnc(NC(=O)c4ccc(Cl)cc4)o3)CC2=O)cc1 (stereo not drawn)	none
Cc1noc(C)c1CN1CCC(C(O)c2ccccc2)CC1 (stereo not drawn)	none
COCCn1c(C2CCN(C(=O)Nc3ccccc3)C2)nc2cccnc21 (stereo not drawn)	none
COc1ccc(CCNC(=O)c2cnn3c(C)c(Cc4cc(C)ccc4C)c(C)nc23)cc1OC	mHTT-CaM PPI inh 53.0
O=c1[nH]c(O)c(C=C2C=Nc3ccccc32)[nH]1	none (no result: mHTT-CaM PPI inh)
CCN(CC)C(=O)C1CCCN(Cc2ccc(F)cc2F)C1 (stereo not drawn)	none
Oc1nc(Nc2ccccc2)sc1C=C1C=Nc2ccccc21	mHTT-CaM PPI inh 69
O=C(Nc1cc(Cl)cc(Cl)c1)c1cc(S(=O)(=O)NCCc2ccccc2)ccc1F	none
CN(C)CCCNC(=O)c1cc2c(n1C)CCN(Cc1ccc(F)cc1)C2	mHTT-CaM PPI inh 96
Cc1c(CCC(=O)NCc2cccnc2)c(=O)n2c([nH]c3ccccc32)c1C#N	none
CCn1cc2c3c(cccc31)CN(C(=O)c1ccc(F)cc1)CC2	none
COc1cc2c(cc1OC)C(COc1cccc(C(F)(F)F)c1)N(C(=O)C(C)C)CC2 (stereo not drawn)	mHTT-CaM PPI inh 96
CCN1CCN(Cc2c(O)ccc3c2OC(=Cc2c[nH]c4ccccc24)C3=O)CC1	mHTT-CaM PPI inh 54
CCC(=O)NS(=O)(=O)c1ccccc1	none
O=C(NC1CCCC1)C1CCc2sc(C(=O)N3CCOCC3)cc2C1 (stereo not drawn)	none
COc1ccc(-n2ncc3c(NC4CCCCC4)ncnc32)cc1	none
CN1CCC2(CC1)N=C(c1ccccc1O)CC(c1ccccc1O)N2 (stereo not drawn)	none
c1ccc(-c2ccc(C3CC(c4cccs4)n4ncnc4N3)cc2)cc1 (stereo not drawn)	mHTT-CaM PPI inh 55.0
COc1ccc(C)cc1NC(=O)N1CC2CC(NS(=O)(=O)c3ccccc3)C1C2 (stereo not drawn)	none
O=C(NNS(=O)(=O)c1ccc(Cl)c(Cl)c1)c1csc(COc2cc(Cl)cc(Cl)c2)n1	none (no result: mHTT-CaM PPI inh)
CC1([N+](=O)[O-])COC(c2cccc([N+](=O)[O-])c2)OC1 (stereo not drawn)	none
CC(/C=C/c1ccc(F)cc1)=C\C(=O)O	none
O=C1c2ccccc2-c2onc3c(Cl)cc(O)c1c23	mHTT-CaM PPI inh 53.0
O=C(NCCNc1ccc(Nc2ccccn2)nn1)Nc1ccc(F)c(Cl)c1	mHTT-CaM PPI inh 100.2
O=C(CC1=CCCCC1)NC1CCc2[nH]c3ccc(Br)cc3c2C1 (stereo not drawn)	mHTT-CaM PPI inh 100
O=C(Nc1c(F)c(F)c(F)c(F)c1F)c1ccccc1	none
CCc1nc2c(NC(=O)c3cc(F)cc(F)c3)cccn2n1	none
CC1(C)N=c2ccc([N+](=O)[O-])cc2=N1	Pf apPOL block 63.6 (no result: mHTT-CaM PPI inh)
COc1ccccc1CC(=O)N1CCN(c2ccc(-c3ccccn3)nn2)CC1	mHTT-CaM PPI inh 100.2
CC(=O)N1CCc2c(sc(NC(=O)c3sc4ccccc4c3Cl)c2C#N)C1	mHTT-CaM PPI inh 61
CC(=O)Nc1ccc(CNc2ccc3c(c2)CCC3)cc1	none
Cc1nc(C2CCCN(Cc3ccc(Br)o3)C2)n[nH]1 (stereo not drawn)	mHTT-CaM PPI inh 50
Cc1ccc2nc(N3CCC(C(=O)NCc4ccco4)CC3)[nH]c2c1	none
COc1ccccc1C(=O)N1CCC(CCOc2ccccc2)CC1	none
O=C(NCc1cccnc1)/C(=N\O)c1ccccn1	mHTT-CaM PPI inh active
